Data from the supplement of paper PMC6555819.

What was measured:
Experiment in all cases: PBM binding z-score (relative to random genomic background probes); higher = stronger binding; sequences stand for … in GC…GCGATTGACAGCGTAGAATGAAGG
[1] = system: RARb homodimer (NR concentration 270 nM)
Procedure, shortened: (§1)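 The probes on custom Agilent 4×180K protein-binding microarrays were double-stranded, with 34-nt variable regions bearing direct-repeat seeds, single-nucleotide variants, half-site ablations and random human genomic background sequences. Incubation lasted 1 h with ligand-free nuclear receptor dimers in PBS pH 7.4, 2% milk, 0.02% Triton X-100, 1 mM DTT, 0.2 mg/mL BSA and 0.4 mg/ml salmon testes DNA. Antibodies against each partner (one per run) detected bound dimers, and fluorescence scans were regression-normalized. Binding z-scores take the random background probes as reference.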

[2] = system: RARg:RXRa (NR concentration 270 nM, RXRa partner concentration 90 nM)
Procedure, shortened: as §1

[3] = system: RARg homodimer (NR concentration 270 nM)
Procedure, shortened: as §1

[4] = system: RXRa DBDmut IVT, anti-RXR (DBD mutation: RXRa K156A/R161A, NR concentration 90 nM)
Procedure, shortened: as §1

[5] = system: RXRa homodimer (NR concentration 180 nM)
Procedure, shortened: as §1

[6] = system: THRa:RXRa (NR concentration 90 nM, RXRa partner concentration 90 nM)
Procedure, shortened: as §1

[7] = system: THRa homodimer (NR concentration 90 nM)
Procedure, shortened: as §1

[8] = system: VDR:RXRa (NR concentration 270 nM, RXRa partner concentration 90 nM)
Procedure, shortened: as §1

[9] = system: VDR homodimer (NR concentration 270 nM)
Procedure, shortened: as §1

Sequence | PBM binding z-score [1] | PBM binding z-score [2] | PBM binding z-score [3] | PBM binding z-score [4] | PBM binding z-score [5] | PBM binding z-score [6] | PBM binding z-score [7] | PBM binding z-score [8] | PBM binding z-score [9]
ACTATTAGTTGACTTAGGGCTACCGATACGACGC | -0.0045 | 0.457 | 0.61 | 0.644 | 0.257 | 1.21 | 0.349 | -0.0525 | 0.385
CCTACTGGGCCATCAGGTCGTTGATATCAACGTT | 0.879 | 0.238 | 0.401 | 0.0318 | 0.133 | 1.42 | 1.06 | 0.18 | 0.424
ATCTCTAGGTAAGACTCAGTTCAGGGAAGAACGC | 0.949 | 0.767 | 0.451 | 0.408 | 0.569 | 1.12 | 0.955 | 1.06 | 1.72
GCATATAGGAAATACAAGGTGAAAGTCCGATTGT | 0.623 | 0.263 | 0.484 | 0.294 | 0.281 | 1.94 | 0.81 | -0.189 | -0.126
TAAATGAGGTTATAAGATCAGGGAACGTTGCAAA | 0.147 | 1.79 | 0.975 | 1.21 | 2.24 | 1.9 | 0.348 | 1.1 | 0.859
ATATTTAGGTTAAGGGTCATTCAGGTTGGTTCGC | 4.22 | 4.81 | 3.84 | 2.51 | 5.68 | 3.95 | 3 | 5.46 | 5.16
ATCGAAAGGTCGACGAGGTGATTATACACCGTTT | 2.78 | 4.21 | 3.9 | 1.34 | 4.35 | 3.58 | 0.498 | 5.76 | 1.54
CCTACTGGGCCAAAAAGGTCGTTGATGCCGATAA | 1.92 | 1.18 | 0.763 | 0.0571 | 1.38 | 1.26 | -0.297 | 2.79 | 1.13
ACAGACAGGTGATGAAGGTATCTCAGGCTATCAT | 0.276 | 0.119 | 0.27 | -0.321 | 0.203 | 0.741 | -0.068 | -0.0743 | -0.586
GCTTACGGTTCAAAGGTTATAGCATGAATAGAAT | 1.54 | 3.57 | 1.39 | 2.62 | 7.16 | 2.59 | 0.09 | 4.41 | 2.52
CAAACTAGGTCACAGAGGTCTAAGTCCGTGCGTA | 3.5 | 4.44 | 4.87 | 1.85 | 3.76 | 3.54 | 1.82 | 4.9 | 1.87
CTCGAGAGGTCGGTTGAGGTGAGTATACGGATAA | 1.99 | 2.11 | 2.3 | 1.57 | 2.06 | 5 | 1.39 | 2.59 | 1.16
ACAGACAGGTGATGAAGGTAAATCAGGCTATCAT | 0.0548 | 0.28 | 0.373 | -0.384 | 0.316 | 0.885 | -0.061 | 0.133 | -0.34
TCTTGTAGATCAATAGATGTTAAGAAAGTGCGCT | -0.256 | 0.00708 | 0.206 | 0.767 | 0.395 | -0.118 | -0.769 | 0.468 | -0.147
CCTAGTTGGTCAGGAGGTCACCCACCGGATATGA | 4.11 | 4.91 | 4.4 | -0.0796 | 4.2 | 3.47 | 2.51 | 3.66 | 2.4
TCTAGTTGGTGAAAGGTCACACACTCGAAATGCG | 4.86 | 6.24 | 5.72 | 1.95 | 7.42 | 3.97 | 2.01 | 4.89 | 2.58
CAAACTAGGTCACAGAGATCAAAGTCCGTGCGTA | 3.1 | 4.52 | 4.87 | 1.59 | 3.84 | 3.28 | 1.27 | 4.39 | 0.964
AGTCAAAGTTCATCTAGGTAGCGTAAGATATGCT | 3.79 | 5.6 | 5.81 | 4.63 | 4.48 | 2.62 | -0.478 | 4.94 | 5.34

Sequence | PBM binding z-score [1] | PBM binding z-score [2] | PBM binding z-score [3] | PBM binding z-score [4] | PBM binding z-score [5] | PBM binding z-score [6] | PBM binding z-score [7] | PBM binding z-score [8] | PBM binding z-score [9]
ATCGAAAGGTCGAGGTGAGCATAGAGAAAGGGAA | 2.98 | 4.34 | 4.61 | 0.687 | 4.63 | 2.98 | 0.737 | 2.36 | 0.234
CTTTACGGGTCACGAGGTTATAGCACGACGAGCG | 4.15 | 6.33 | 5.71 | 2.53 | 7.44 | 3.92 | 1.66 | 5.31 | 2.28
CCGACTGGGGCAGAAAGTTTACCATACCATCCGG | 0.899 | -0.0805 | 0.478 | -0.44 | -0.178 | -0.72 | -0.708 | 0.484 | 0.157
TAGCGTAGGTCATGCGGGCCAGTATAGTGTCGGC | 2.91 | 4.14 | 4.63 | 0.594 | 3.78 | 2.27 | -0.424 | 3.33 | 0.141
TCAGACAGGAGAAGGTAACTCAGGTACGCAGTCG | -0.2 | 0.286 | 0.356 | 1.23 | 0.47 | 0.913 | 0.177 | 0.714 | -0.0806
GCGACTGGGGCATCAGCAGGGTACCATAACTTAA | 0.489 | 0.0941 | 0.0483 | -0.313 | -0.0228 | 0.147 | -0.7 | -0.459 | -0.477
TCTTGTAGATCAATAAAGGTTAAGAAAGTGCGCT | 1.87 | 1.1 | 0.821 | 1.1 | 1.72 | 2.05 | -0.219 | 2.18 | 0.571
TATACAGGGTCAAAGGCGAGAGTACGAATGTCGA | 3.17 | 5.39 | 5.04 | 2.92 | 6.67 | 3.42 | 0.888 | 4.59 | 3.09
CCTGCTAGGACATGGTCAGCTAATCTACAGTATG | -0.2 | -0.204 | 0.478 | 0.385 | -0.656 | 0.568 | -0.28 | -0.684 | -0.547
CCTCGGAGGACAGCAGGAGGTCAGAGCTGCCAGA | 3.24 | 3.07 | 2.93 | -0.25 | 1.56 | 2.41 | 0.786 | 1.09 | 0.762
GCTGCTAGGACAACTGATGGTCAGCTAAAGCTCG | 0.137 | -0.166 | 0.37 | -0.0279 | -0.722 | 0.434 | -0.447 | -0.904 | -1.49
TAGAGTAGGTTACCAATGGGGCATTCAGCTTTCT | 1.09 | 1.76 | 1.12 | 0.201 | 0.73 | 0.389 | -0.222 | 0.34 | -0.0971
CCTAGCAGGCCAAACTGGGTCACTCAAGGCTTGA | 2.17 | 1.16 | 1.51 | 0.301 | 0.807 | 3.68 | 0.159 | 0.616 | -0.107
GATACAGGGTCAGCTAGAGGCCAGACTATGGAAA | 3.59 | 6.62 | 4.83 | 0.964 | 4.23 | 3.1 | 0.411 | 3.23 | 0.781
TCATATAGGTAATACAGGTGAAAGTGGGCATCTA | 0.844 | 0.777 | 0.705 | 2.06 | 1.3 | 0.901 | 0.52 | 1.47 | 0.577
GCTGCTCGGTCAGGTTGGTCAGCTAACGGGTACG | 1.53 | 0.691 | 2.11 | -0.37 | -0.405 | -0.155 | -0.287 | -0.457 | -0.476
CAAACTAGGTGAAGGTCAAAGTCGGTTTGTGCCA | 3.92 | 4.07 | 4.37 | 1.5 | 4.34 | 3.14 | 0.696 | 3.79 | 2.23
CGTCCAAGGTCAAGGTCTGTGAAAGAGACTCGAA | 3.88 | 6.09 | 6.55 | 3.21 | 5.2 | 3.83 | 2.46 | 3.73 | 1.78
